The source made the active and inactive calls. How the source made its calls: active means hit-call score of the fitted dose curve at least 0.9, where 1 is the maximum; inactive means score below 0.9.
These compounds were tested on Transforming growth factor beta 1 (TGFb1), TGFB1 (gene 7040) (assay: BSK_KF3CT_TGFb1: BioMAP Diversity Plus: KF3CT Assay for Transforming growth factor beta 1 (TGFb1) Biomarker Activity (AID 2283072)). Conditions: primary human keratinocytes with fibroblasts; actives raise or lower the signal.
Procedure: BSK_KF3CT is a cell-based, multiplexed-readout assay that uses keratinocytes and foreskin fibroblasts, a human skin primary cell co-culture, with measurements taken at 24 hours after chemical dosing in a 96-well plate.BSK_KF3CT_TGFb1 is an assay component measured in the BSK_KF3CT assay. It measures TGF-b1 antibody related to regulation of gene expression using ELISA technology.Data from the assay component BSK_KF3CT_TGFb1 was analyzed into 1 assay endpoint. This assay endpoint, BSK_KF3CT_TGFb1, was analyzed with bidirectional fitting relative to DMSO as the negative control and baseline of activity. Using a type of binding reporter, gain or loss-of-signal activity can be used to understand changes in the signaling as they relate to the gene TGFB1. Furthermore, this assay endpoint can be referred to as a primary readout, because this assay has produced multiple assay endpoints where this one serves a signaling function. To generalize the intended target to other relatable targets, this assay endpoint is annotated to the growth factor intended target family, where the subfamily is transforming growth factor beta.
The levels of cell surface (or secreted, indicated by the prefix "s") biomarker endpoints were measured by ELISA. Overt cytotoxicity to cells in confluent adherent cultures (all systems other than the BT system) was assessed by measuring total protein levels using sulforhodamine B (SRB) staining in parallel cultures at the time of biomarker measurements, indicated as SRB endpoints. For proliferation assays for adherent cell types, individual cell types are cultured at sub-confluence and relative cell numbers quantified by SRB staining at time points optimized for each system (48 h: 3C and CASM3C systems; 72 h: BT and HDF3CGF systems; 96 h: SAg system). SRB was performed by staining cells with 0.1% SRB after fixation with 10% TCA and reading wells at 560 nm.Viability and proliferation of PBMC (T cells) was quantified by Alamar Blue reduction for the SAg and BT systems. For PBMC viability (referred to as PBMC Cytotoxicity within the assay endpoint names), cells were plated (75,000/well in a 96-well plate) and then chemical samples added for 1 h before addition of activators, SEB and TSST-1 (20 ng/mL final concentration each). Cells were incubated for 90 h. Then, Alamar Blue (20 uL/well) (Invitrogen, Cat DAL1100) was added for 6 h, and the plates were read with a fluorescence microplate reader at 546/580 nm (excitation/emission). For PBMC proliferation, cells were plated and activated as above but incubated for only 16 h prior to addition of Alamar Blue. Plates were read after 6 h.

Compound | outcome | AC50
Cc1cc(Cc2ccc(N)c(C)c2)ccc1N | inactive | 
CN(C)CCCN1c2ccccc2Sc2ccc(Cl)cc21 |  | 33.2 µM (active)
CC(C)OC(=O)C(C)(C)Oc1ccc(C(=O)c2ccc(Cl)cc2)cc1 | inactive | 
Cc1c(C)c2c(c(C)c1O)CCC(C)(COc1ccc(CC3SC(=O)NC3=O)cc1)O2 (stereo not given) |  | 20.9 µM (active)
O=C(N[C@@H](c1ccccc1)[C@@H]1CCCCN1)c1cccc(C(F)(F)F)c1Cl |  | 20 µM (active)
CC(C)COC(=O)CCCCC(=O)OCC(C)C | inactive | 
Nc1nc(Cl)nc2c1ncn2[C@H]1C[C@H](O)[C@@H](CO)O1 | inactive | 
NCCOCCOCCN | inactive | 
CCCCc1nc2cccnc2n1Cc1ccc(-c2ccccc2-c2nnn[nH]2)cc1 | inactive | 
Cc1ccc(-c2cc(C(F)(F)F)nn2-c2ccc(S(N)(=O)=O)cc2)cc1 | inactive | 
CCCCC(CC)CO (stereo not given) | inactive | 
O=C(O)CN(CC(=O)O)CC(=O)O | inactive | 
CCCCCCC(CCCCCCCCCCC(=O)OCC(COC(C)=O)OC(C)=O)OC(C)=O (stereo not given) | inactive | 
CN(C)C(=O)NC1(c2ccccc2)CCN(CC[C@@]2(c3ccc(F)c(F)c3)CN(C(=O)c3ccccc3)CCO2)CC1 | inactive | 
CCCCCCCC(=O)OC | inactive | 
CCCCCCCCCC[N+](C)(C)[O-] | inactive | 
Cn1cnc2c1c(=O)[nH]c(=O)n2C | inactive | 
CCCCCCCCCCCCCCOS(=O)(=O)O |  | 5.78 µM (active)
CCCCC(CC)COC(=O)CCCCCCCC(=O)OCC(CC)CCCC (stereo not given) | inactive | 
N[C@@H](Cc1c[nH]c2ccccc12)C(=O)O | inactive | 

Compound | outcome | AC50
CC(=O)OC1CC(C)OC(C)O1 (stereo not given) | inactive | 
CCN(CC)CCOc1ccc(C(=C(Cl)c2ccccc2)c2ccccc2)cc1 |  | 12.4 µM (active)
CC(N)=O | inactive | 
CCOCCOCCO | inactive | 
Oc1ccccc1O |  | 10.4 µM (active)
C=CCc1ccc(OC)c(OC)c1 | inactive | 
CC1(C)C(=O)NC(=O)N1CO | inactive | 
Cc1occc(=O)c1O | inactive | 
O=C1c2c(O)cccc2Cc2cccc(O)c21 |  | 24.6 µM (active)
NC(=Nc1ccccc1)Nc1ccccc1 | inactive | 
COc1ccc(OC(F)(F)F)cc1CN[C@H]1CCCN[C@H]1c1ccccc1 | inactive | 
CN(C)C(=O)NC1(c2ccccc2)CCN(CCC[C@]2(c3ccc(Cl)c(Cl)c3)CCCN(C(=O)c3ccccc3)C2)CC1 | inactive | 
CCCCCCCCCCCCCCCCO | inactive | 
CCCCCCC(C=O)=Cc1ccccc1 | inactive | 
CCCC[C@H]1CN(CC2CCOCC2)C(=O)OC12CCN(C1(C)CCN(C(=O)c3c(C)ncnc3C)CC1)CC2 | inactive | 
O=C(O)CC(O)(CC(=O)O)C(=O)O | inactive | 
COC(=O)CCCC(=O)OC | inactive | 
CS(=O)(=O)c1ccc([C@@H](C[C@H]2CCC(=O)C2)C(=O)Nc2cnccn2)cc1Cl | inactive | 
Nc1nc(=S)c2[nH]cnc2[nH]1 | inactive | 
COC(=O)CCC(=O)OC | inactive | 
